This is part of a sample that, as a whole, favours compounds with a hit. Of some 83,000 tested, about 20% had one in any assay.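 Growth was measured after 48 h exposure to one concentration of compound in 96-well plates. Values under 10 count as active.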 A number with no mark means an inactive call. The source made the active and inactive calls.

Drawing on PubChem BioAssay (NCI), this text covers growth for 10 compounds.

The subject of this assay is HL-60(TB) leukemia. Description: NCI-60 one-dose screen, 48 h (100 = growth as untreated, 0 = no growth, -100 = all killed). Conditions: 10 µM unless noted.
As for `Cc1cc2c(-c3nc4ccccn4c3NC34CC5CC(CC(C5)C3)C4)c(O)c(O)cc2c(O)c1-c1c(C)cc2c(-c3nc4ccccn4c3NC34CC5CC(CC(C5)C3)C4)c(O)c(O)cc2c1O`, the growth was 5.04% (active).

Consider `COc1ccc2cc(C(=O)N3CCC([C@@H](C)C(=O)NCc4ccc5c(c4)OCO5)CC3)[nH]c2c1`, for which the growth is 91% [50 µM].

For the compound `COC(=O)[C@H](Cc1cn(C)cn1)NC(=O)[C@H](CC(C)C)NC(=O)Nc1cc(C(F)(F)F)cc(C(F)(F)F)c1`, the growth was -72.6% [100 µM] (active).

`CC(C)(C)n1cc(-c2ccnc(NCCNS(=O)(=O)c3ccccc3)c2)c(-c2cccc(O)c2)n1`: the growth was 45%.

Regarding `Cc1ccc(S(=O)(=O)OCC(=O)Nc2ccc(C(=O)O)c(O)c2)cc1`, the growth is 60.4%.

On to `Cc1ccc2c(-n3nc(C#N)c(C#N)c3N)cc(=O)[nH]c2c1`, for which the growth is 109%.

On to `Cc1cc2ccccc2c[n+]1CC(=O)c1ccc(-c2ccccc2)cc1`, for which the growth is 22.5%.

For `C#CC[C@@H]1C[C@]2(C)[C@H]3CC[C@@H]4[C@H]5[C@H](C(=C)C)CC[C@]5(C(=O)O)CC[C@@]4(C)[C@]3(C)CC[C@H]2C(C)(C)[C@H]1O`, the growth was 44.2%.

For the compound `C[C@H]1[C@H]2[C@H]3CC[C@@H]4[C@@]5(C)CC[C@H](O)C(C)(C)[C@@H]5CC[C@@]4(C)[C@]3(C)CC[C@]23CO[C@]1(C)[C@@H](C(=O)/C=C\c1cccnc1)C3`, the growth was 47.5%.

`O=C1Nc2c(ccc(Cl)c2Cl)/C1=C/c1cc(Br)c(O)c(Br)c1`: the growth is 33%.
